High-throughput results from PubChem BioAssay.
EBV LMP1 NFkB: reduces LMP1-driven NF-kappaB luciferase signal; LMP1-induced NF-kappaB luciferase reporter cells, luminescence; inhibition, % at 12.5 µM; 350,000 compounds, 0.69% hits; in the data active = inhibition above about 41%; inconclusive = no clear call, values can overlap the other calls;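 also: 0% = neutral control wells and 100% = reference inhibitor control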
LGR2 inh: Drosophila LGR2 receptor signaling inhibition | inhibition, % at 9.99 µM | 380,000 compounds, 0.35% hits | AID 720647 | HEK293 LGR2, CRE-luciferase, bursicon-stimulated, 4 h;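 active = drop in luminescence signal, shown as inhibition above about 50% in the replicate tests, limit read from the data, passing the limit was not always enough; inconclusive = probably only some replicates passing the limit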;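 also: agonist challenge used bursicon conditioned medium at about half maximal strength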
HSF-1 act: increases HSF-1 driven luciferase reporter signal; AID 504408; 300,000 compounds, 1.7% hits; NIH3T3-HGL HSF-1 luciferase reporter, MG132, 8 h; 100% = twice DMSO control signal; activation, % at 9 µM;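 active = mean replicate activation of at least 50% with a set share of replicates each reaching 50%; inconclusive = only one of those two conditions met; inactive = mean below 50% and too few replicates reaching it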;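 also: 0% = median of the neutral control wells and 100% = twice that signal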
TROY signal inh: blocks TROY-dependent signaling in reporter cells; Q293 LMP1-TROYcd NF-kB luciferase reporter, 4 h; inhibition, % at 10 µM; 360,000 compounds, 0.98% hits;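 active = compounds whose plate-normalised and pattern-corrected inhibition of the luciferase reporter signal at the single screening dose is 50% or more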
TWEAK-Fn14 inh: TWEAK-Fn14 signaling inhibition. TWEAK-stimulated Fn14 reporter cells, luciferase luminescence, 8 h. inhibition, % at 10 µM. 360,000 compounds, 2% hits. AID 1159606; in the data active = inhibition above about 50%
HSF1 inh: HSF1 inhibition. 300,000 compounds, 0.77% hits. NIH3T3-HGL HSE-luciferase, MG132-induced, luminescence 8 h; stronger effect = lower value. activity change, negative = inhibition, % at 7.5 µM (by protocol);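 active = more than half of replicate wells show activity change below -50%, luminescence cut by over half; inconclusive = some wells, but at most half, below -50%; inactive = no replicate well below -50%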;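 also: luciferase reports HSF-1 transcriptional activity via heat shock element; 0% = median of DMSO wells and -100% = zero luminescence signal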
* marks the source's active call; other numbers are inactive results; ? = inconclusive; . = not tested or not shown. Hits are enriched below; roughly 3.6% of the tested compounds scored in any of these assays.

SMILES	EBV LMP1 NFkB	LGR2 inh	HSF-1 act	TROY signal inh	TWEAK-Fn14 inh	HSF1 inh
Cc1ccc(COc2ccc(Br)cc2/C=N/O)cc1	-60	.	94*	17	18	74
CC1CCN(c2ccc(NC(=O)c3ccc([N+](=O)[O-])o3)cc2)CC1	-126	2	98*	9	42	95
O=C(NNC(=O)c1cc(-c2cccnc2)nc2ccccc12)Nc1ccc(Cl)cc1	-9	-31	12	52*	13	10
Cc1noc(C)c1S(=O)(=O)Nc1ccc2c(c1)C(=O)N([C@@H](C)CO)C[C@H](C)[C@@H](CN(C)Cc1ccc(C(F)(F)F)cc1)OCCCC[C@@H](C)O2	.	-7	.	.	.	.
Cc1cccc(NC(=O)N2CCCc3ccccc32)c1C	13	14	-40	75*	51*	-34
CC(C)CC(=O)Nc1cccc(-c2csc(-c3ccccc3)n2)c1	67*	.	8	-4	-18	8
CN(CC(=O)Nc1cccc(F)c1)CC(=O)Nc1cccc(S(N)(=O)=O)c1	-4	-4	-80	-1	0	-72*
CCOC(=O)c1sc(N(Cc2ccccc2)C(=O)COC(=O)c2ccc(O)cc2)nc1C	53*	45	-33	37	71*	-20
COc1ccccc1OC(C)C(=O)Nc1nc(-c2ccc(S(=O)(=O)N3CCOCC3)cc2)cs1 (stereo unspecified)	8	.	-12	15	40	-17
CO[C@H]1CN(C)C(=O)c2ccc(NC(=O)C3CC3)cc2OC[C@H](C)N(Cc2cc(F)ccc2F)C[C@H]1C	.	-3	.	.	.	.
C[C@H](CO)N1C[C@H](C)[C@H](CN(C)Cc2ccc(C(F)(F)F)cc2)Oc2c(NC(=O)c3cnccn3)cccc2C1=O	.	-7	.	.	.	.
CCCNC(=O)N[C@@H]1C=C[C@H](CC(=O)NC2CCCCC2)O[C@@H]1CO	.	1	.	.	.	.
O=C(Cc1cccs1)Nc1ccccc1-c1nc2ccccc2[nH]1	.	.	-2	.	.	-3
Cc1ccc2occ(/C=N/NC(=O)c3ccc(Cl)cc3)c(=O)c2c1	-5	17	7	20	42	0
COc1ccc(C(C(=O)NC2CCCCC2)N(C(=O)CCl)c2ccc(OC)cc2)cc1 (stereo unspecified)	?	.	-35	-8	64*	-39
C[C@H]1CN([C@@H](C)CO)C(=O)c2cccc(NS(=O)(=O)c3cccs3)c2O[C@H]1CN(C)S(=O)(=O)c1cccs1	.	-24	.	.	.	.
CCOc1cc(C=O)ccc1OCc1cc(=O)n2cc(C)ccc2n1	-2	-2	-10	3	-4	-4
COc1cccc(/C=N/NC(=O)c2nnn(-c3nonc3N)c2C(C)C)c1OCc1ccc(F)cc1	14	.	-12	62*	63*	-2
CCOC(=O)c1cn[nH]c1NC(=S)Nc1ccc(Cl)cc1	.	-16	-46	61*	60*	-35
O=C(O)c1ncc(-c2ccccc2)cn1	5	.	-6	-7	1	2
C[C@H]1CN([C@@H](C)CO)C(=O)c2c(c3ccccc3n2C)-c2ccccc2CO[C@@H]1CN(C)S(=O)(=O)c1ccc(Cl)cc1	.	-12	.	.	.	.
O=C(NC1CCCN(Cc2ccccc2F)C1)c1cccs1 (stereo unspecified)	2	0	62*	7	10	32
COc1ccc(N=C(C)C2=C(O)c3ccccc3C2=O)cc1	-14	26	67*	-12	63*	36
Cc1cccc(C(P(=O)(c2ccccc2)c2ccccc2)P(=O)(c2ccccc2)c2ccccc2)n1	-12	-5	-52	-1	79*	-39
CCOc1ccc2nc(NC(=O)c3ccco3)sc2c1	10	?	28	23	59*	14
SMILES	EBV LMP1 NFkB	LGR2 inh	HSF-1 act	TROY signal inh	TWEAK-Fn14 inh	HSF1 inh
COCCCNC(=O)CC(NS(=O)(=O)c1ccc(C)cc1)c1ccc(OC)cc1 (stereo unspecified)	-10	12	-80	6	-6	-77*
Cc1ccccc1-n1c(C)cc(/C=C2/C(=N)N3C(c4ccccc4)=CSC3=NC2=O)c1C	0	-12	-14	8	55*	-14
CC(C)N(C(=O)COC(=O)c1ccccc1C(=O)c1ccc(Cl)c([N+](=O)[O-])c1)C(C)C	-6	94*	91*	74*	35	74
Cc1cccc(C)c1NC(=O)N1C(C(=O)O)CSC1C(=O)O (stereo unspecified)	0	.	-90	-15	13	-88*
CCC(=O)N1C[C@@H](C)[C@@H](OC)CN(C)C(=O)c2ccc(NC(=O)c3ccc(F)cc3)cc2OC[C@H]1C	.	9	.	.	.	.
C[C@@H]1CCCCO[C@H](CN(C)Cc2ccc(C(F)(F)F)cc2)[C@H](C)CN([C@H](C)CO)C(=O)c2cc(NC(=O)c3ccncc3)ccc2O1	.	-1	.	.	.	.
